Here are results for one sequence from publication PMC7862700, “An all-to-all approach to the identification of sequence-specific readers for epigenetic DNA modifications on cytosine”.

Assay in all cases: DAPPL (digital affinity profiling via proximity ligation, sequencing); 10 mM Tris-HCl pH 7.5, 50 mM NaCl, 1 mM DTT, 4% glycerol, room temperature, 30 min; GST-TFs on glutathione beads, 16-mer random dsDNA library, 0.1% formaldehyde crosslink after washing; high values mean tight binding
One assay concerns the target T1, FEV (Homo sapiens, UniProt Q99581 1-238).
T1 sequence: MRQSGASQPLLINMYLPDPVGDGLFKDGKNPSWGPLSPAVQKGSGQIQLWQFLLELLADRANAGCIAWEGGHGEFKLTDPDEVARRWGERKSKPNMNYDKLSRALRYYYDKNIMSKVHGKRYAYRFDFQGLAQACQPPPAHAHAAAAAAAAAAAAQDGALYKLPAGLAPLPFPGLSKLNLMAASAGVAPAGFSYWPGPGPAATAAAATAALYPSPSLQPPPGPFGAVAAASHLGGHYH
The settings on record: protein: recombinant; tags: N-terminal GST; dsDNA, one strand shown. The essentials: (§1)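 Binding signal is defined as a hexamer's read frequency for one factor over its frequency for the tag-only sample. To obtain reads, GST-fused human transcription factors were expressed in yeast, captured on glutathione beads, barcoded with DNA and pooled with that sample. Pools met 200 nmole of a 16-mer random double-stranded DNA library in Tris/NaCl/DTT/glycerol buffer for 30 min at room temperature before washing, 0.1% formaldehyde crosslinking, proximity ligation (BsaI/T4 ligase, 1 h, 37 °C), PCR and Illumina NextSeq500 sequencing.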

In another assay the target is ETV5 (Homo sapiens, UniProt P41161 1-510). Particulars: protein: recombinant; tags: N-terminal GST; dsDNA, one strand shown. Summed up: as §1
ETV5, sequence (P41161 whole entry): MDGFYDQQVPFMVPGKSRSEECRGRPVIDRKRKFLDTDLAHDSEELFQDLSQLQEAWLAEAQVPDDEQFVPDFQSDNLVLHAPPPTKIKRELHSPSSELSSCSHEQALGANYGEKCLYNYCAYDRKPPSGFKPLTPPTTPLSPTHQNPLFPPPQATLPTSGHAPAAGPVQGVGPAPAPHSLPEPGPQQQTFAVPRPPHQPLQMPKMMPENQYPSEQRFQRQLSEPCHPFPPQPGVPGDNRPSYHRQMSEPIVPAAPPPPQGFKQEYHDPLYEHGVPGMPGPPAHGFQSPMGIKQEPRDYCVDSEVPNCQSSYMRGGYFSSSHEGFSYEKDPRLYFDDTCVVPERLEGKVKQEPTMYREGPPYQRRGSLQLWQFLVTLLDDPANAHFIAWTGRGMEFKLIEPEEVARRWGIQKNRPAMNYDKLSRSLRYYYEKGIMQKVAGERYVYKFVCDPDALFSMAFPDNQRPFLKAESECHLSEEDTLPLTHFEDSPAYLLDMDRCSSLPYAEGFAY
A further assay deals with HSF1 (Homo sapiens, UniProt Q00613 1-529). The settings on record: protein: recombinant; tags: N-terminal GST; chain copies: 3; dsDNA, one strand shown. The essentials: as §1
HSF1, sequence (Q00613 whole entry): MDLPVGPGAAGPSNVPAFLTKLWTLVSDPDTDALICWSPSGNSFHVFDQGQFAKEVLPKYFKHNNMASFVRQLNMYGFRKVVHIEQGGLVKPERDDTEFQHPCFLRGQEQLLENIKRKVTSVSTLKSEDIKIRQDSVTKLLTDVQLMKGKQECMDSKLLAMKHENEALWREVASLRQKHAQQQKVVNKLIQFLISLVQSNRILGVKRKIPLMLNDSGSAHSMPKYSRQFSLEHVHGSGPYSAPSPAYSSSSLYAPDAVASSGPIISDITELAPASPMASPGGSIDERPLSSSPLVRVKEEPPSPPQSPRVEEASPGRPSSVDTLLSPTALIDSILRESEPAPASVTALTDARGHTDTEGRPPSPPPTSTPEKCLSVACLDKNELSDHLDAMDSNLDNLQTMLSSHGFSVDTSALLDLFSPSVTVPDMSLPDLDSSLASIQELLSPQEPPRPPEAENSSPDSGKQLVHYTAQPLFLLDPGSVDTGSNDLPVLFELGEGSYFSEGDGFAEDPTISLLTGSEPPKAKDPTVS
For another assay, the target named is T2, SPIC (Homo sapiens, UniProt Q8N5J4 1-248).
T2 sequence: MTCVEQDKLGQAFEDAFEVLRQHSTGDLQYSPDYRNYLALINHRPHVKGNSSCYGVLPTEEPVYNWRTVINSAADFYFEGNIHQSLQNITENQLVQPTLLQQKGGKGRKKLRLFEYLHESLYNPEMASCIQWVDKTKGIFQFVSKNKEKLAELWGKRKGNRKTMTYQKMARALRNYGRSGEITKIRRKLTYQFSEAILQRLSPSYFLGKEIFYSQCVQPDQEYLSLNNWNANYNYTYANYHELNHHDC
Particulars: protein: recombinant; tags: N-terminal GST; dsDNA, one strand shown. Summed up:
as §1

The next assay deals with ELF4 (Homo sapiens, UniProt Q99607 1-663). Particulars: protein: recombinant; tags: N-terminal GST; dsDNA, one strand shown. Summed up: as §1
ELF4, sequence (Q99607 whole entry): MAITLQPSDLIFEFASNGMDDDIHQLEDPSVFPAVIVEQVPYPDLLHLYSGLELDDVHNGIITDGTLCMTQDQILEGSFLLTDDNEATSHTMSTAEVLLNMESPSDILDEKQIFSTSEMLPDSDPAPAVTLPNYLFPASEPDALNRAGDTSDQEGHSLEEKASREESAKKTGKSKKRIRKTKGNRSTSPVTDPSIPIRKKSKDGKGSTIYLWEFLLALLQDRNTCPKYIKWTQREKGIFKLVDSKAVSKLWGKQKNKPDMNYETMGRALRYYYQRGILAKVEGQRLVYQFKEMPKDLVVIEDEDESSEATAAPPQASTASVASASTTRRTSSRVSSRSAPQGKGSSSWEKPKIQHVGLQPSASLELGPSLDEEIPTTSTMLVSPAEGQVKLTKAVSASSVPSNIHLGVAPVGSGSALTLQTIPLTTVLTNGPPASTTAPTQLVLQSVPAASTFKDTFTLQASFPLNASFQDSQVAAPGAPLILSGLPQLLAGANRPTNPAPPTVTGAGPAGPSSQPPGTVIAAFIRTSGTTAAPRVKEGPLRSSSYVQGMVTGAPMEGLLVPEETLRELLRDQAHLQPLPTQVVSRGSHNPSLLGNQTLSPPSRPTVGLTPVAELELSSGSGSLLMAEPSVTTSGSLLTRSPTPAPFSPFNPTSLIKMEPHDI
For a further assay, the target named is T3, ELK4 (Homo sapiens, UniProt P28324-2 1-405).
T3 sequence: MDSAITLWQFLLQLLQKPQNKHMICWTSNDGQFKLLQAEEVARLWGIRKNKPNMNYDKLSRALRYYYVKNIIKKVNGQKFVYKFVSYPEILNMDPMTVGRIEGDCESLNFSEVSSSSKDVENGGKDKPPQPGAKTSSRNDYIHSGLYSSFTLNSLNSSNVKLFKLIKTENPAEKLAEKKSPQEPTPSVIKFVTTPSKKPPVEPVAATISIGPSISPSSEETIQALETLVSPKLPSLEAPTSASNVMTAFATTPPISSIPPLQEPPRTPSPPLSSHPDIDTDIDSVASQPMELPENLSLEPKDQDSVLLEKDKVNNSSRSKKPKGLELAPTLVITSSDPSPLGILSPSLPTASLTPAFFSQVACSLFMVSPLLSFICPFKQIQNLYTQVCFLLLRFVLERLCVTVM
Particulars: protein: recombinant; tags: N-terminal GST; dsDNA, one strand shown. Summed up:
as §1

The target of the next assay is T4, ETV2 (Homo sapiens, UniProt O00321 1-342).
T4 sequence: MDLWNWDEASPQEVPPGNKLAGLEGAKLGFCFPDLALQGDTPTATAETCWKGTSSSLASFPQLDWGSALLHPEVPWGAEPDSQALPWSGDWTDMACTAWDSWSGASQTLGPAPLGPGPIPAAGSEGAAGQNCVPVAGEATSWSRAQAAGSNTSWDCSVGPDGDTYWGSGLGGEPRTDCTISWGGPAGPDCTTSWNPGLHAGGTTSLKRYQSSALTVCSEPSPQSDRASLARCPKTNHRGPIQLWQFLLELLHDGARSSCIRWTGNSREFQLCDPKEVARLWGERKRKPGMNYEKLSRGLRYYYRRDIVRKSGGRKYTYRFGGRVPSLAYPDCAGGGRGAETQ
The settings on record: protein: recombinant; tags: N-terminal GST; dsDNA, one strand shown. Summed up: as §1

For the next assay, the target named is T5, ELF3 (Homo sapiens, UniProt P78545 1-371).
T5 sequence: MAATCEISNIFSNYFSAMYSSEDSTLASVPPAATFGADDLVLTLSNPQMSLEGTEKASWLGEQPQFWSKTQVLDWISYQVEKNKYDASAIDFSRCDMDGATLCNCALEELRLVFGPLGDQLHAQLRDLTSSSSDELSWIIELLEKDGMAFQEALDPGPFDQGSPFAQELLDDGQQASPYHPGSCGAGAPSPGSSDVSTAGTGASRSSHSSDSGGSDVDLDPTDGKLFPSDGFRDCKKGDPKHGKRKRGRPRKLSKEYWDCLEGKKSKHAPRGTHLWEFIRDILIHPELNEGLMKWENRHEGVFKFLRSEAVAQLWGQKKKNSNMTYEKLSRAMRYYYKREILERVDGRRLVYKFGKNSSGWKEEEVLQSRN
Particulars: protein: recombinant; tags: N-terminal GST; dsDNA, one strand shown. Summed up: as §1

The target of another assay is CRX (Homo sapiens, UniProt O43186 1-299). Particulars: protein: recombinant; tags: N-terminal GST; dsDNA, one strand shown. Summed up:
as §1

Another assay has as its target ETV1 (Homo sapiens, UniProt P50549 1-477). The settings on record: protein: recombinant; tags: N-terminal GST; dsDNA, one strand shown. Summed up:
as §1

For another assay, the target named is T6, ERF (Homo sapiens, UniProt P50548 1-548).
T6 sequence: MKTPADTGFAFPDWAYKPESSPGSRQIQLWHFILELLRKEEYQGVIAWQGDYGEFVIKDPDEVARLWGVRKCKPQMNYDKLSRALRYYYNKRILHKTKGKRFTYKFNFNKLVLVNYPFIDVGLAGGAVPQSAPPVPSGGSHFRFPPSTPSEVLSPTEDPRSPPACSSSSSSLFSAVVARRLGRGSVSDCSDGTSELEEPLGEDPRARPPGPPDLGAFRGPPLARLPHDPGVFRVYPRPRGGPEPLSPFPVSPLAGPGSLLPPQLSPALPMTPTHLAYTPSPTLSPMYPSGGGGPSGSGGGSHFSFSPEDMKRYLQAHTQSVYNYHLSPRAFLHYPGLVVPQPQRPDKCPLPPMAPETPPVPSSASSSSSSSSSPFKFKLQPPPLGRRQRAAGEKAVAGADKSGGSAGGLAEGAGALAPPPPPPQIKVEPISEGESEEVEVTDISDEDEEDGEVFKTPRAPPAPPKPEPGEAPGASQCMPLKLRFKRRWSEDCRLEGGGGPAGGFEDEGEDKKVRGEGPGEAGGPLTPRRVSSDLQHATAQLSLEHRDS
Particulars: protein: recombinant; tags: N-terminal GST; dsDNA, one strand shown. The essentials: as §1

For a further assay, the target named is T7, ETV3L (Homo sapiens, UniProt Q6ZN32 1-361).
T7 sequence: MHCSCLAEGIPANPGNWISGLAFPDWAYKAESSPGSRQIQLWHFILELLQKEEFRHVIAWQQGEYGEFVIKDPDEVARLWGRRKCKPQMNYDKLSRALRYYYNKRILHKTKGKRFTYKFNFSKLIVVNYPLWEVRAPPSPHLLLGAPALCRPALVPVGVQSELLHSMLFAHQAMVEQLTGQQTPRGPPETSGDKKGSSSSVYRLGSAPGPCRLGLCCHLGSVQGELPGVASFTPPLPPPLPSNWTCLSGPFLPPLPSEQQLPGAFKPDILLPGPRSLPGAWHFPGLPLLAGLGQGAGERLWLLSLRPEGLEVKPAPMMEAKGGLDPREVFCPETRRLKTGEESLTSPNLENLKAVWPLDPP
Particulars: protein: recombinant; tags: N-terminal GST; dsDNA, one strand shown. Summed up:
as §1

The target in a further assay is T8, ETS2 (Homo sapiens, UniProt P15036 1-469).
T8 sequence: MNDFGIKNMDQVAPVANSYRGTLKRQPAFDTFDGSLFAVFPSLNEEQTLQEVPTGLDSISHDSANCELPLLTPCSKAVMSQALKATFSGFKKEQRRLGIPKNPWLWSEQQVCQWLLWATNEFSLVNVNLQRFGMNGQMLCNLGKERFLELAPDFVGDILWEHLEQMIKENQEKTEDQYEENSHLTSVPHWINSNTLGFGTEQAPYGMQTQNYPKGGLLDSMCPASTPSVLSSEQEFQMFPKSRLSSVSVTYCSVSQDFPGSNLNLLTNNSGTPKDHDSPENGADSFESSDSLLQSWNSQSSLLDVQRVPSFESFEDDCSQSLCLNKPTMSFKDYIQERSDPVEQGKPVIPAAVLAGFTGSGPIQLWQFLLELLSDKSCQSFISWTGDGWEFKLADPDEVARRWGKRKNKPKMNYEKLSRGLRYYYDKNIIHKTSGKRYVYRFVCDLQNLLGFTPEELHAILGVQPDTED
The settings on record: protein: recombinant; tags: N-terminal GST; dsDNA, one strand shown. Summed up:
as §1

The next assay has as its target T9, SPDEF (Homo sapiens, UniProt O95238 1-335).
T9 sequence: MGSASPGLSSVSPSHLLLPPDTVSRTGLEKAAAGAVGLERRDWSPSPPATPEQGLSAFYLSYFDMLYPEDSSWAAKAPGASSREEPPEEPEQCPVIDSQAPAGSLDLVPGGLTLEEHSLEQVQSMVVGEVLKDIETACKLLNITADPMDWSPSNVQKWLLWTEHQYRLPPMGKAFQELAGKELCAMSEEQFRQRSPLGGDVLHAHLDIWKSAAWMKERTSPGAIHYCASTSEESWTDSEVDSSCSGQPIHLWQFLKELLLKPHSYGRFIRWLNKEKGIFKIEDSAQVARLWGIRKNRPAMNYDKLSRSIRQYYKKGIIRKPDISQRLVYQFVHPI
Particulars: protein: recombinant; tags: N-terminal GST; dsDNA, one strand shown. Summed up: as §1

Another assay deals with T10, ETV7 (Homo sapiens, UniProt Q9Y603 1-341).
T10 sequence: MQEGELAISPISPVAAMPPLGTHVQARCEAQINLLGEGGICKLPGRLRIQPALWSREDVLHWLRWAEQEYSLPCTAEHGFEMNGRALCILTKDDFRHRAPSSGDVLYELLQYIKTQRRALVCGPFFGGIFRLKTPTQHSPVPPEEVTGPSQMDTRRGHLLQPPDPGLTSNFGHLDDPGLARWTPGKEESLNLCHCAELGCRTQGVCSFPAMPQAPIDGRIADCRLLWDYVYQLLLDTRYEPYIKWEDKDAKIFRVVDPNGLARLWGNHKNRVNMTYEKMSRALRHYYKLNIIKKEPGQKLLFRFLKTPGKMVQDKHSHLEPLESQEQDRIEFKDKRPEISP
The settings on record: protein: recombinant; tags: N-terminal GST; dsDNA, one strand shown. The essentials: as §1

A further assay has as its target T11, ELF5 (Homo sapiens, UniProt Q9UKW6-2 1-255).
T11 sequence: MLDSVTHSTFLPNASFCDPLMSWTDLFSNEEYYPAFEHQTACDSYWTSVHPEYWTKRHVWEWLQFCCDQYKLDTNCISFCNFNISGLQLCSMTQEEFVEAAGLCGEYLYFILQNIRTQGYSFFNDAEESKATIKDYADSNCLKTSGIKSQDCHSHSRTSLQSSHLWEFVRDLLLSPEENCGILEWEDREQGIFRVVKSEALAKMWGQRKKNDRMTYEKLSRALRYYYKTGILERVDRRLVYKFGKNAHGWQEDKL
Particulars: protein: recombinant; tags: N-terminal GST; dsDNA, one strand shown. Summed up: as §1

A further assay addresses T12, ETV3 (Homo sapiens, UniProt P41162-2 1-143).
T12 sequence: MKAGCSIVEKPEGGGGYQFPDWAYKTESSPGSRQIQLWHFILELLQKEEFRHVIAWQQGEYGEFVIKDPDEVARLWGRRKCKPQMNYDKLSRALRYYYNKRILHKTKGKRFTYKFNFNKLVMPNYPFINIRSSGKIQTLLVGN
Particulars: protein: recombinant; tags: N-terminal GST; dsDNA, one strand shown. The essentials: as §1

The target in another assay is ETV6 (Homo sapiens, UniProt P41212 1-452). The settings on record: protein: recombinant; tags: N-terminal GST; dsDNA, one strand shown. The essentials: as §1
ETV6, sequence (P41212 whole entry): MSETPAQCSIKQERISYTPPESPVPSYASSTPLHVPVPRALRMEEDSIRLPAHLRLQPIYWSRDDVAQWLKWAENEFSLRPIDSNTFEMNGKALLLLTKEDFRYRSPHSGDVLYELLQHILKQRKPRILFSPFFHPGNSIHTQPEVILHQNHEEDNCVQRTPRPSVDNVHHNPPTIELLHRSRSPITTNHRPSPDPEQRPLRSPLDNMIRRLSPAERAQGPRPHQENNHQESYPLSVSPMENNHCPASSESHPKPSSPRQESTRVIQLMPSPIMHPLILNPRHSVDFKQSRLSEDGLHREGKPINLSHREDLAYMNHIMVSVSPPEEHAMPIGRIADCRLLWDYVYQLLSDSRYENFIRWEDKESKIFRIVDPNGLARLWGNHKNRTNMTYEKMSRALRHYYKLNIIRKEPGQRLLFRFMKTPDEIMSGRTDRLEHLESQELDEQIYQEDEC

CRX, sequence (O43186 whole entry): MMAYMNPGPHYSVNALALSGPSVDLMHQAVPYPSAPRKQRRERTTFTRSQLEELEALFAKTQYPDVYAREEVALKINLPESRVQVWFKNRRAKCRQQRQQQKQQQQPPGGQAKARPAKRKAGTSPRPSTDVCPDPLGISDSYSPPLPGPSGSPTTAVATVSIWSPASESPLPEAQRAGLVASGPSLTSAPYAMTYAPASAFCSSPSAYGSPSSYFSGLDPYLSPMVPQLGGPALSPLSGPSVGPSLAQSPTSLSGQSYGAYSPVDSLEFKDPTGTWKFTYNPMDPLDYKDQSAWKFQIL
ETV1, sequence (P50549 whole entry): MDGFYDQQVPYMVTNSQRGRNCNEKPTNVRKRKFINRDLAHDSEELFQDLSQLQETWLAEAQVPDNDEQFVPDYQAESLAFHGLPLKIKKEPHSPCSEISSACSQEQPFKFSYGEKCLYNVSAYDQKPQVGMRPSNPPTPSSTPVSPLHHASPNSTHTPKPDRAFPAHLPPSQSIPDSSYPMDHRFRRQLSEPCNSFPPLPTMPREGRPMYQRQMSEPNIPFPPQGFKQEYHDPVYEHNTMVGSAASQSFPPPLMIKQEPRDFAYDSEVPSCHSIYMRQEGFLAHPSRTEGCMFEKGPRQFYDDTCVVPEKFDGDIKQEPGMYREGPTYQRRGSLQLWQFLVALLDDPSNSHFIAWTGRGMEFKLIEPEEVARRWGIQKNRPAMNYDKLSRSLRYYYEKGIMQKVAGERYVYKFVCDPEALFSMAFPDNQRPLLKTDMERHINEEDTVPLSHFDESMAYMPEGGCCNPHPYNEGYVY

In the case of TTAACT, the binding signal in the assay with FEV was 1.25 fold enrichment (6-mer frequency, TF over GST control); with ETV5 it was 1.2 fold enrichment (6-mer frequency, TF over GST control); in the assay with HSF1 it was 1.79 fold enrichment (6-mer frequency, TF over GST control); in the assay with SPIC it was 1.36 fold enrichment (6-mer frequency, TF over GST control); with ELF4, 1.23 fold enrichment (6-mer frequency, TF over GST control); in the assay with ELK4, 1.2 fold enrichment (6-mer frequency, TF over GST control). The binding signal with ETV2 was 1.17 fold enrichment (6-mer frequency, TF over GST control); with ELF3, 1.21 fold enrichment (6-mer frequency, TF over GST control); in the assay with CRX, 2.72 fold enrichment (6-mer frequency, TF over GST control); with ETV1 it was 1.16 fold enrichment (6-mer frequency, TF over GST control); in the assay with ERF, 1.23 fold enrichment (6-mer frequency, TF over GST control); in the assay with ETV3L it was 1.19 fold enrichment (6-mer frequency, TF over GST control). In addition, the binding signal in the assay with ETS2 was 1.25 fold enrichment (6-mer frequency, TF over GST control); with SPDEF, 1.18 fold enrichment (6-mer frequency, TF over GST control); with ETV7 it was 1.16 fold enrichment (6-mer frequency, TF over GST control); with ELF5 it was 1.17 fold enrichment (6-mer frequency, TF over GST control); in the assay with ETV3 it was 1.22 fold enrichment (6-mer frequency, TF over GST control); in the assay with ETV6, 1.17 fold enrichment (6-mer frequency, TF over GST control).
